Data taken from PubChem BioAssay.
The source made the active and inactive calls.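 Rule for the calls, unless noted: active = visually confirmed hit in the image check and inhibition above 20%; inconclusive = visually confirmed hit but inhibition not above 20%; inactive = no visual hit in the image check.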

Legend:
[1] = inhibitors of TNFa-induced NFkB p65 translocation, primary screen, imaging, HUVEC, MLSMR starter and 10KST1 sets (AID 438;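 active = inhibition above 20% together with a positive visual image hit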;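 note: compound added about 3h40 before a 20 min TNFalpha stimulation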;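 for inhibition: signal is the nuclear over cytoplasmic p65 intensity ratio per well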); conditions: HUVEC TNFa-induced p65 nuclear translocation; cell count: measured here: nuclei count (cytotoxicity indicator), at 2.08 µM; inhibition: at 2 µM, stronger effect = higher value, 0% TNFa-plus-vehicle, 100% no-TNFa wells
[2] = inhibitors of E-selectin induction by TNFa, primary screen, imaging, HUVEC, immunofluorescence, MLSMR starter and 10KST1 sets (AID 487); conditions: HUVEC TNFalpha-induced E-selectin immunofluorescence imaging, at 2 µM; inhibition: stronger effect = higher value; nuclei count: measured here: cell number, toxicity;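 for inhibition: signal is fraction of cell area covered by stained E-selectin grains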;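 for nuclei count: 100% = median nuclei count of all wells on the same plate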
[3] = DUSP6 inhibitors restoring Erk phosphorylation by chemical complementation, primary imaging in DUSP6-transfected HeLa (AID 609;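 active = compounds giving at least 50% inhibition in the cell-based MKP-3 phosphatase rescue imaging test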;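 for inhibition: phospho-Erk level distribution per well compared with pooled transfected vehicle control wells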); conditions: HeLa MKP-3 transfected, phospho-Erk imaging KS statistic, at 10 µM, cells stimulated with TPA for 15 min
[4] = molecular target: Dual specificity protein phosphatase 6 (Homo sapiens) (UniProt Q16828); experiment: as above; conditions: HeLa MKP-3 transfected, phospho-Erk imaging KS statistic; at 10 µM; stronger effect = higher value; cells stimulated with TPA for 15 min
Chain of Dual specificity protein phosphatase 6 (Homo sapiens) (Q16828 whole entry, looked up): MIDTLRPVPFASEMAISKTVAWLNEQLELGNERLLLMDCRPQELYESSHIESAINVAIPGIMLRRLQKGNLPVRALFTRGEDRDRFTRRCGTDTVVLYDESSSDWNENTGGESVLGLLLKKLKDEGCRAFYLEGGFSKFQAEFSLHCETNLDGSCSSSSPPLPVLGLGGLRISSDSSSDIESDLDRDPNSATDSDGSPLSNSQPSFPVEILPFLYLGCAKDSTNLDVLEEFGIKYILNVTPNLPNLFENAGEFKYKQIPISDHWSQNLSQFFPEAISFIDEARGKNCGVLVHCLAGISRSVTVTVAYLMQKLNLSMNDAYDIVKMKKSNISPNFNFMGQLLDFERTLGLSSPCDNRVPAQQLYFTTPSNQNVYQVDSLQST

[5] = molecular target: Voltage-gated potassium channel subunit beta-2 (Rattus norvegicus) (UniProt P62483); experiment: KvBeta enzyme negative modulators, primary screen, biochemical, NADPH fluorescence (AID 622;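 active = fluorescence slope higher than the sample average by over 3 SD, cut at about -0.22 in these data, passing the limit was not always enough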;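 note: slope of raw intensity against log time taken from 70 to 1610 s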); conditions: recombinant KvBeta, 4-cyanobenzaldehyde reduction, at 10 µM, stronger effect = higher value
Chain of Voltage-gated potassium channel subunit beta-2 (Rattus norvegicus) (P62483 whole entry, looked up): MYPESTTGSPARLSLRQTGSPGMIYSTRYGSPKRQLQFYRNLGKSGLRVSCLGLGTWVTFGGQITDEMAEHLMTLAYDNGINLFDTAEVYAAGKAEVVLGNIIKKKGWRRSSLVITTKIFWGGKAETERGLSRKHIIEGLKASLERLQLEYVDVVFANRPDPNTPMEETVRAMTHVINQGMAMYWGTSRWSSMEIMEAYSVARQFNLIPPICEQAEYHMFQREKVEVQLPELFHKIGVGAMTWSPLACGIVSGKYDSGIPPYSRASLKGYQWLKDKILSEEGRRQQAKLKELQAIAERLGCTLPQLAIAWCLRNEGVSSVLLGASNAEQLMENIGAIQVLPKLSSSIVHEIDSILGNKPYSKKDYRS

[6] = molecular target: Voltage-gated potassium channel subunit beta-2 (Rattus norvegicus) (UniProt P62483); experiment: KvBeta positive modulators, primary screen, biochemical, NADPH fluorescence (AID 623;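 active = NADPH fluorescence slope more negative than the mean of all samples by about 3 SD, 99.7% confidence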;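 note: fluorescence intensity change per second fitted from 20 to 320 s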); conditions: Recombinant KvBeta, NADPH fluorescence decrease slope, 10 min; at 10 µM; stronger effect = lower value
[7] = molecular target: Muscarinic acetylcholine receptor M4 (Homo sapiens) (UniProt P08173); experiment: compounds altering M4/GIRK thallium flux, either direction, primary screen, M4 allosteric agonist project, cell-based, HEK293 M4/GIRK, BTC-AM (AID 625;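 active = fluorescence slope after compound addition differing from the mean of all tested samples at 99.7% confidence, mostly higher but some lower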;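 note: thallium influx through GIRK channels coupled to M4 in HEK293 cells with BTC-AM dye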); conditions: at 10 µM, actives lie on both sides
Chain of Muscarinic acetylcholine receptor M4 (Homo sapiens) (P08173 whole entry, looked up): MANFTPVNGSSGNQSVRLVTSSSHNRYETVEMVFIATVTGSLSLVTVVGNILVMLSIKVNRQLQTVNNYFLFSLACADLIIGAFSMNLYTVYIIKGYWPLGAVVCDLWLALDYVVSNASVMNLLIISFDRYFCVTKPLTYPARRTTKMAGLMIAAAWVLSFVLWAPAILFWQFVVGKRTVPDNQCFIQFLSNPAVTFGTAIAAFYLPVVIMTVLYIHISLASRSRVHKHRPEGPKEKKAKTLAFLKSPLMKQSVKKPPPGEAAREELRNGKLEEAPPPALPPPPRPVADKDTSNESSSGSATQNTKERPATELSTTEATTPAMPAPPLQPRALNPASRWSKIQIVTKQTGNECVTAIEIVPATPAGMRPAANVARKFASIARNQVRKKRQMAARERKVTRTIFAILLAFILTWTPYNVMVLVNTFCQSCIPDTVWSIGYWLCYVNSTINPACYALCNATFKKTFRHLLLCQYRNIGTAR

[8] = inhibitors of larval lipid processing in zebrafish, primary screen, whole organism, PED6 fluorescence, gall bladder and intestine (AID 686;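 active = a full or partial loss of lipid-probe fluorescence in the fish gall bladder, intestine or both, judged by eye; inactive = no fluorescence loss, or compound toxic to the fish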;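 note: larvae 5 to 7 days old with five fish per well; signal comes from phospholipase A2 cleavage of quenched PED6 carried via bile; overnight exposure to compound and PED6 before scoring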); conditions: Zebrafish larvae PED6 lipid processing, fluorescence scoring; screened at 20 µM (by protocol)
[9] = inhibitors of Chlamydomonas gravitaxis, primary screen, whole organism, Chlamydomonas reinhardtii, WT vs cilia-less mutant, absorbance, 96-well (AID 463189;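 active = inhibition at or above 50% relative to wild type and mutant plate controls; inactive = inhibition below 50%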;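 note: 0% = wild type cc124 cells in DMSO and 100% = ciliumless bld1 mutant cells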); conditions: OD600 absorbance, 2 days, at 10 µM, stronger effect = higher value
[10] = measured here: cell density z-score
[11] = measured here: nuclear c-Myc green intensity z-score
[12] = measured here: nuclear pErk red intensity z-score, stronger effect = higher value

SMILES | cell count [1] | inhibition [1] | inhibition [2] | nuclei count [2] | z-score [3, 10] | z-score [3, 11] | z-score [3, 12] | inhibition [4] | fluorescence slope [5] | NADPH fluorescence slope [6] | fluorescence slope [7] | outcome [8] | inhibition [9]
CCn1c(SCC(=O)NCc2ccco2)nnc1-c1ccc(N)cc1 | 669 | -1% (inactive) | 19.4% (inactive) | 189% | -0.439 | 0.193 | -0.177 | -3.95% (inactive) | -0.491 (inactive) | -4.4e-05 (inactive) | 0.00557 (inactive) | inactive | 6.36% (inactive)
CCCCSc1nnc(-c2ccc(NC(C)=O)cc2)n1C | 622 | -5.3% (inactive) | 21.1% (inactive) | 166% | -0.239 | 0.0535 | 0.233 | -13.3% (inactive) | -0.461 (inactive) | -3e-05 (inactive) | 0.00598 (inactive) | inactive | -9.33% (inactive)
Cc1ccc(C2/C(=C(\O)c3ccc4c(c3)OCCO4)C(=O)C(=O)N2CCCN(C)C)o1 (stereo not given) | 360 | -5.9% (inactive) | 24.2% (inactive) | 113% | -1.73 | 0.575 | -0.16 | 14% (inactive) | -0.474 (inactive) | -8.1e-06 (inactive) | 0.00787 (inactive) | inactive | -17.7% (inactive)
CCOc1ccc(NC(=O)c2nn(C)cc2Br)cc1 | 647 | 2.4% (inactive) | -41% (inactive) | 157% | 0.327 | 0.393 | -0.814 | -4.27% (inactive) | -0.489 (inactive) | -6.1e-05 (inactive) | 0.00579 (inactive) | inactive | 4.55% (inactive)
CC(C)CNc1nc2c(c(=O)n(C)c(=O)n2C)n1Cc1cccc(Br)c1 | 696 | 0.6% (inactive) | -160% (inactive) | 174% | 0.789 | -0.339 | -0.433 | 7.93% (inactive) | -0.498 (inactive) | -3.9e-05 (inactive) | 0.00519 (inactive) | inactive | 13.3% (inactive)
CCCCOC(=O)c1[nH]c(C)c(C(=O)OC)c1C | 604 | -7.5% (inactive) | 50.3% (inactive) | 98.7% | 0.82 | -1.07 | -0.474 | 37% (inactive) | -0.481 (inactive) | -1.9e-05 (inactive) | 0.00588 (inactive) | inactive | 90.5% (active)
COc1cc(C2C(C(=O)c3sc(C)nc3C)=C(O)C(=O)N2CCN(C)C)cc(OC)c1OC (stereo not given) | 398 | 3.6% (inactive) | -36.2% (inactive) | 155% | 0.333 | 0.0451 | 0.204 | 3.56% (inactive) | -0.446 (inactive) | -0.000115 (inactive) | 0.00444 (inactive) | inactive | -3.66% (inactive)
Cc1cc(N2C(=O)C(=O)/C(=C(/O)c3ccccc3)C2c2cccs2)no1 (stereo not given) | 668 | 0.1% (inactive) | -91.9% (inactive) | 165% | 0.267 | -0.396 | -0.163 | 6.04% (inactive) | -0.486 (inactive) | -1.4e-05 (inactive) | 0.00578 (inactive) | inactive | 24.8% (inactive)
O=c1c2ccccc2ncn1Cc1ccco1 | 682 | -8.5% (inactive) | -74.2% (inactive) | 138% | -0.419 | -1.56 | 0.938 | -15.1% (inactive) | -0.449 (inactive) | -3.2e-05 (inactive) | 0.00462 (inactive) | inactive | 14.3% (inactive)
CCN(CC)C(=O)CSc1nc2ccccc2c(=O)n1CC1CCCCC1 | 355 | -2.2% (inactive) | 4% (inactive) | 108% | -1.94 | 0.923 | -0.374 | 1.42% (inactive) | -0.484 (inactive) | 5.7e-06 (inactive) | 0.00498 (inactive) | inactive | 7.22% (inactive)
CCCCc1[nH]c(=O)c(C#N)c2c1CSC(C)(C)C2 | 551 | 0.5% (inactive) | -122% (inactive) | 132% | 0.749 | 0.642 | -1.4 | 17.4% (inactive) | -0.482 (inactive) | -0.000112 (inactive) | 0.00497 (inactive) | inactive | 0.152% (inactive)
CCOc1ccc(S(=O)(=O)N(C)CCO)cc1-c1nc2c(C(C)(C)C)nn(C)c2c(=O)[nH]1 | 637 | 4.6% (inactive) | -94.9% (inactive) | 165% | 0.365 | 1.27 | -0.248 | 1.12% (inactive) | -0.484 (inactive) | -3.4e-05 (inactive) | 0.00687 (inactive) | inactive | 8.59% (inactive)
Cc1nn(CC(=O)NCCN2CCOCC2)c(=O)c2ccccc12 | 472 | 4.4% (inactive) | -0.8% (inactive) | 116% | -1.02 | -0.0587 | 0.79 | 5.95% (inactive) | -0.469 (inactive) | -3.4e-05 (inactive) | 0.00615 (inactive) | inactive | 27.9% (inactive)
CN1CCc2c(C#N)c(N3CCCCC3)nc(NCc3ccccc3)c2C1 | 577 | -13.5% (inactive) | -93.5% (inactive) | 143% | 0.729 | -1.12 | 0.497 | -2.09% (inactive) | -0.422 (inactive) | -6.7e-05 (inactive) | 0.00359 (inactive) | inactive | 7.09% (inactive)
O=c1c2sc3nc(N4CCOCC4)c4c(c3c2ncn1Cc1ccco1)CCCC4 | 502 | 2.3% (inactive) | -62.8% (inactive) | 143% | -0.769 | -0.213 | 0.589 | 21.8% (inactive) | -0.369 (inactive) | -1.9e-05 (inactive) | 0.00575 (inactive) | inactive | 30% (inactive)
O=C(c1ccc(-n2cnnn2)cc1)N1CCOCC1 | 670 | -3.5% (inactive) | 18.9% (inactive) | 171% | 0.439 | -0.115 | 0.866 | 4.72% (inactive) | -0.492 (inactive) | -4.1e-05 (inactive) | 0.00579 (inactive) | inactive | -1.94% (inactive)
COC(=O)C(NC(=O)c1ccccc1)(Nc1nc(C)cs1)C(F)(F)F (stereo not given) | 687 | -8.5% (inactive) | -24.1% (inactive) | 152% | -0.446 | -1.08 | 0.594 | 10.9% (inactive) | -0.481 (inactive) | -3.9e-05 (inactive) | 0.00439 (inactive) | inactive | 11.6% (inactive)
Cc1cc(=O)oc(C)c1C(=O)NCC(C)C | 455 | -2.1% (inactive) | -11.5% (inactive) | 98.2% | -0.875 | 2.27 | -0.541 | 23.8% (inactive) | -0.432 (inactive) | -5.9e-06 (inactive) | 0.00519 (inactive) | inactive | -17.5% (inactive)
CC1(C)Cc2c(C#N)c(N3CCN(C(=O)c4ccccc4)CC3)nc(-c3ccco3)c2CS1 | 640 | -9% (inactive) | -74.3% (inactive) | 156% | 0.833 | 0.824 | -0.638 | 19.1% (inactive) | -0.401 (inactive) | -2.5e-05 (inactive) | 0.0059 (inactive) | inactive | 7.79% (inactive)
CN(C)CCCN(CCCNC(=O)/C=N/O)Cc1ccccc1 | 652 | -10.5% (inactive) | -38% (inactive) | 181% | -1.02 | -0.157 | 0.798 | -2.09% (inactive) | -0.495 (inactive) | -5.8e-05 (inactive) | 0.00839 (inactive) | inactive | 8.7% (inactive)
O=S(=O)(N[C@@H]1C[C@H]2CC[C@@H]1C2)c1cccs1 | 433 | -8.9% (inactive) | -51.9% (inactive) | 155% | 1.4 | -0.527 | -0.281 | 9.37% (inactive) | -0.458 (inactive) | -3.1e-05 (inactive) | 0.00569 (inactive) | inactive | -1.87% (inactive)
O=C(Oc1oc(-c2ccco2)nc1C=Nc1ccccc1)c1ccco1 | 504 | 15% (inactive) | -2% (inactive) | 108% | -2.44 | 1.67 | -0.418 | 22.1% (inactive) | -0.504 (inactive) | -3.8e-05 (inactive) | 0.0053 (inactive) | inactive | 38.4% (inactive)
COc1ccc2c(c1OC)C(=O)N1c3ccccc3C(=O)N(c3ccccc3F)C21 (stereo not given) | 708 | -7.9% (inactive) | -37.7% (inactive) | 134% | 0.797 | -1.74 | -0.312 | 5.35% (inactive) | -0.444 (inactive) | -5.7e-05 (inactive) | 0.00636 (inactive) | inactive | 3.94% (inactive)
C/C(NC(=O)c1ccccc1F)=C1\C(=O)C[C@@H]2[C@H]1C2(C)C | 697 | -13.5% (inactive) | -170% (inactive) | 187% | -0.142 | 0.763 | -0.13 | -2.47% (inactive) | -0.483 (inactive) | -0.000131 (inactive) | 0.00606 (inactive) | inactive | 24.1% (inactive)
CC1(C)Cc2c(C#N)c(SCc3nc4ccccc4[nH]3)nc(N3CCOCC3)c2CO1 | 464 | -6.9% (inactive) | -111% (inactive) | 99.1% | -1.63 | 0.58 | -0.0845 | 3.97% (inactive) | -0.39 (inactive) | 1.4e-05 (inactive) | 0.00539 (inactive) | inactive | -18.5% (inactive)
